{"source": "PubChem BioAssay AID624161", "about": "(National Center for Advancing Translational Sciences (NCATS), 2012)", "note": "The other results are listed elsewhere or left out. Inconclusive results are not listed. Active and inactive are the calls of the source. Calls come from the whole dose curve; as a rule, active = well fitted inhibition curve with a large enough effect; inconclusive = small, poorly fitted or top-dose-only effect; inactive = no such curve, though single readings can be large or run the other way. % is set by controls: 0 for no effect and ±100 for the full control effect; potency is the fitted concentration of half-maximal effect."}
{"target": "Histone-lysine N-methyltransferase 2A (Homo sapiens) (UniProt Q03164)", "sequence (Q03164 whole entry, looked up, the tested form may be a part)": "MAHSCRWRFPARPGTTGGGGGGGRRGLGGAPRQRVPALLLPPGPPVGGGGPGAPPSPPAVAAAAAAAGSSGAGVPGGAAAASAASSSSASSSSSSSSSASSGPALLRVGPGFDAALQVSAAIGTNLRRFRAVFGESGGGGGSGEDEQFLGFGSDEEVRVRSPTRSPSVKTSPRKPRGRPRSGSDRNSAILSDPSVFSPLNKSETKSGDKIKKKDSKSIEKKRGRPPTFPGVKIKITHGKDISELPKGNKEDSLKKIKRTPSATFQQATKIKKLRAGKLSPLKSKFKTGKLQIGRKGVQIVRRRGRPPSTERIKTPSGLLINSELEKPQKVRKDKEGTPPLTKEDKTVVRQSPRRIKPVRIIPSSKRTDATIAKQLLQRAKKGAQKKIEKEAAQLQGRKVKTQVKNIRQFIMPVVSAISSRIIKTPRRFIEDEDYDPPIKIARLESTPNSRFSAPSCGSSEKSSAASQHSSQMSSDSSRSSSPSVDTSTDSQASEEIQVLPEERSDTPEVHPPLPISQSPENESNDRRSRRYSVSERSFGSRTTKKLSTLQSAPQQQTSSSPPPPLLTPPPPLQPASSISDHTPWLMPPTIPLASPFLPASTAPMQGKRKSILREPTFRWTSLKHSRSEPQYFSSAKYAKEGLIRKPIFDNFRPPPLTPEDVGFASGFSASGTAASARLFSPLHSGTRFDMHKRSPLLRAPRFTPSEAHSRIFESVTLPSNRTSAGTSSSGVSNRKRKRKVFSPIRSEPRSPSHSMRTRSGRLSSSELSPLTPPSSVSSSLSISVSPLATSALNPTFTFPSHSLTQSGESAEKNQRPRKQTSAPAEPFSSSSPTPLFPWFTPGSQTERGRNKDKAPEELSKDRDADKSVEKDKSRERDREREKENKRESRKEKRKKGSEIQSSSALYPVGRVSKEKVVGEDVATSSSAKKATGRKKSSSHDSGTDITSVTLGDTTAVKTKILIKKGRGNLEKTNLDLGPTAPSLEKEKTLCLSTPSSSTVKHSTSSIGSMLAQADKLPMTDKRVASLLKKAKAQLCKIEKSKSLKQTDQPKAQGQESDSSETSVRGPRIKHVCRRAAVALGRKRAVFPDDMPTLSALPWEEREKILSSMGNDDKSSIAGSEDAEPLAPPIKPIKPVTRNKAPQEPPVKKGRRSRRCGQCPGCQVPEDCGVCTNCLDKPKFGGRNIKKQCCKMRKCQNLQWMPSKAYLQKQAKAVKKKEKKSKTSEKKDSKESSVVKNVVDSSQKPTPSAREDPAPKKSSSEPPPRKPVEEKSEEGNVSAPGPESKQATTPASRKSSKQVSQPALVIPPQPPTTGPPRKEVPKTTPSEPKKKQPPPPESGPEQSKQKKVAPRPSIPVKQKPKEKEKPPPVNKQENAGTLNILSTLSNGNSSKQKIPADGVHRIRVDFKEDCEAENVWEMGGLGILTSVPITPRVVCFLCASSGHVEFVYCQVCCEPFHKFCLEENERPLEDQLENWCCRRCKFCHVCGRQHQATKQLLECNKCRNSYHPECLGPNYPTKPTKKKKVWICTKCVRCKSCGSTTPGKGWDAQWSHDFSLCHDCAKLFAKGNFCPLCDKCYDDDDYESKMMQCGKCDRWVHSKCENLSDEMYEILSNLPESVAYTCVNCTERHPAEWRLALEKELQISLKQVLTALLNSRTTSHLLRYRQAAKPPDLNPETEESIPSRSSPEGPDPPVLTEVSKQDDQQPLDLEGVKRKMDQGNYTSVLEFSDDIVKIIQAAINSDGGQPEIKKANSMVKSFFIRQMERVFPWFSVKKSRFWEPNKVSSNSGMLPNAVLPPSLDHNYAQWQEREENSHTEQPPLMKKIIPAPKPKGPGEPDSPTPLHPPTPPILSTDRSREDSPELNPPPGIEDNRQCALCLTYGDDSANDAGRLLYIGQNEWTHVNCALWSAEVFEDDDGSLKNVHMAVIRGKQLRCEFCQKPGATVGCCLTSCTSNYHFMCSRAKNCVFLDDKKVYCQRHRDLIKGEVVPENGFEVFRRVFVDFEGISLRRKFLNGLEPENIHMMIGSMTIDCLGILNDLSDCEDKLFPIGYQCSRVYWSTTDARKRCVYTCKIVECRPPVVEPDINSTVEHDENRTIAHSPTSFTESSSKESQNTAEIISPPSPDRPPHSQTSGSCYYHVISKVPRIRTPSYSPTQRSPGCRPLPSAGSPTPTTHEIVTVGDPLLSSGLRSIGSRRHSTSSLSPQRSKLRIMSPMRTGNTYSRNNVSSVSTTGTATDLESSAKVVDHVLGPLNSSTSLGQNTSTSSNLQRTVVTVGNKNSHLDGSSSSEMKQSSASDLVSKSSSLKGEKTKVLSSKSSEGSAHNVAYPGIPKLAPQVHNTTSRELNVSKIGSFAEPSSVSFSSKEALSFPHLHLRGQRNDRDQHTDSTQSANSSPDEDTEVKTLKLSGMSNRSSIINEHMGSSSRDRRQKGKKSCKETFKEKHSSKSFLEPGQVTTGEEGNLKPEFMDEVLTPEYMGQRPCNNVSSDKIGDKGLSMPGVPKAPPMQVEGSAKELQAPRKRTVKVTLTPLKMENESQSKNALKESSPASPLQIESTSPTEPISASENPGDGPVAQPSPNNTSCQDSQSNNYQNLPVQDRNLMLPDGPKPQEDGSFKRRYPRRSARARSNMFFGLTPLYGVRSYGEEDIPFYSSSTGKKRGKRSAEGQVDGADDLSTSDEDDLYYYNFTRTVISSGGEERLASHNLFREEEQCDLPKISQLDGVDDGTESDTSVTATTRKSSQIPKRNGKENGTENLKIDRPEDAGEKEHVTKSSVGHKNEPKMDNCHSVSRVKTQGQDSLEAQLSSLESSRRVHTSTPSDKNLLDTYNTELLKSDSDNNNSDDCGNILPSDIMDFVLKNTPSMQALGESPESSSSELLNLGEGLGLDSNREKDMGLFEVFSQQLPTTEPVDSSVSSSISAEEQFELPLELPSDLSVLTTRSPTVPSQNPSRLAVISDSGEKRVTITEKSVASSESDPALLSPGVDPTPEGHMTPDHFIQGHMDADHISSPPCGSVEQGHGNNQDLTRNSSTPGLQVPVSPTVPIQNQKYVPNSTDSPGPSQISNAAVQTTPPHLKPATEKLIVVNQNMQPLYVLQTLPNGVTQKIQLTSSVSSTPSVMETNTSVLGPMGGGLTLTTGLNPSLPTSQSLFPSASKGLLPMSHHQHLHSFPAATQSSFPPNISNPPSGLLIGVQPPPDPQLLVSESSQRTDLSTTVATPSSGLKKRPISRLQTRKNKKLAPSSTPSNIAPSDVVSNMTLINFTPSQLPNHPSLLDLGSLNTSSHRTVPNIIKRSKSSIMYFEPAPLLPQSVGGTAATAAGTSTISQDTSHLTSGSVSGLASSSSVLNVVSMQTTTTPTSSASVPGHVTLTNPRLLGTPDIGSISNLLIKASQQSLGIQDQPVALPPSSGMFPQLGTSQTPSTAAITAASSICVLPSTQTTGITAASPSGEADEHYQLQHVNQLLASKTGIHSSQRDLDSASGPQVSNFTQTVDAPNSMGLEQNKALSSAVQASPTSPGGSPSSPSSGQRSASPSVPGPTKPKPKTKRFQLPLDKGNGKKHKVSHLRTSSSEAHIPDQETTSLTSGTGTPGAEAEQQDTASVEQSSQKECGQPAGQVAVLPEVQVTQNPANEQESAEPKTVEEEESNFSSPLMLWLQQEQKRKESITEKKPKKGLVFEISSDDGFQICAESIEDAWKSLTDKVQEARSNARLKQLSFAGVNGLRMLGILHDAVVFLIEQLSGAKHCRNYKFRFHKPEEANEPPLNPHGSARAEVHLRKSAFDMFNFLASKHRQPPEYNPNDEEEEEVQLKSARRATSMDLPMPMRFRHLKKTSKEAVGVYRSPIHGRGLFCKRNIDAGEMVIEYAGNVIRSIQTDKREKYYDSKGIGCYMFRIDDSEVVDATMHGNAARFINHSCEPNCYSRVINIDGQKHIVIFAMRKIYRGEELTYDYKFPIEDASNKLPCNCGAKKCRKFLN", "assay": "qHTS Fluorescence Polarization (FP) Assay for Inhibitors of MLL CXXC domain - DNA interaction: Texas Red FP; note: nearly all actives have a fitted effect of over 75% in size", "conditions": "MLL CXXC-DNA binding; series mostly up to 345 µM; activity change, negative = inhibition: at the top concentration", "description": "The MLL (Mixed Lineage Luekemia) gene is involved in chromosomal translocation that results in either acute lymphoid leukemia (ALL) or acute myeloid leukemia (AML). Chromasomal translocation of MLL gene is responsible for the fusion of N-terminal MLL to more than 60 different partner genes in frame. Many of the MLL partner genes contain transcription activation domains or function as transcriptional activators. Despite the heterogeneity of fusion partners, the N-terminus of MLL fusion proteins always consists of the N-terminal menin binding motif and the CXXC domain. The MLL-CXXC domain specifically recognizes unmethylated CpG sequences of the HOX-A gene. Disruption of the MLL-CXXC and HOX-A gene interaction leads to down regulation of HOX-A gene expression and may potentially reverse leukemogenesis. We have miniaturized and optimized an in-vitro assay to screen for inhibitors of the MLL-CXXC domain and HOX-A DNA interaction, which could have utility in MLL fusion leukemias.\nThis is a hit validation assay that tests this hits identified in the primary screen in this secondary screen, using a Texas Red FP as a read-out.\nNIH Molecular Libraries Probe Production Network [MLPCN]\nNIH Chemical Genomics Center [NCGC]\nPI Name: John Bushweller, University of Virgina\nThe affinity purified MLL-CXXC domain, unlabeled HOX-A9 DNA strand, Texas Red (FLSN) labeled HOX-A9 DNA strand were kindly supplied by the laboratory of Dr. John Bushweller, University of Virginia. All reagents were stored in single use aliquots at -80C.\nAssay buffer: 50 mM TRIS-HCl pH 7.5, 50 mM NaCl, 1 mM DTT. Add 0.05% BSA prior to reaction setup.\n1.Dispense 1 ul of a 7 uM MLL-CXXC solution prepared in assay buffer into column 1-48.\n2.Transfer 23 nl of compounds and unlabeled HOX-A9 per well.\n3.Incubate for 5 minutes at ambient.\n4.Dispense 1ul of a 50 nM TR-HOX-A9 solution prepared in assay buffer into columns 1-48\n5.Centrifuge for 30 seconds at 1000 RPM.\n6.Incubate for 30 minutes at ambient.\n7.Read using the Envision reader fluorescent polarization protocol."}
{"compound": "COc1ccc(S(=O)(=O)/N=C2\\C=C(NS(=O)(=O)c3ccccc3)C(=O)c3ccccc32)cc1", "activity change, negative = inhibition": "-22.2% (inactive)"}
{"compound": "COc1ccc(-c2onc3ccc(C(C)=O)cc23)cc1", "activity change, negative = inhibition": "-8.07% (inactive)"}
{"compound": "CCOC(=O)/C(N=Nc1cc(C(=O)O)cc(C(=O)O)c1)=C(\\O)CCl", "Potency": "142 µM (active)"}
{"compound": "O=C1NN(c2ccccc2)C(=O)/C1=C/c1ccc(-c2cccc(C(=O)O)c2)o1", "Potency": "126 µM (active)"}
{"compound": "COc1cc(/C=C2/C(=O)NN(c3ccc(F)cc3)C2=O)cc([N+](=O)[O-])c1O", "Potency": "126 µM (active)"}
